# In the supplement of paper PMC9262897, “Low-cost anti-mycobacterial drug discovery using engineered E. coli” (Nature Communications, 2022):
# Counter-ions that a name gives are not always drawn. ± gives the standard deviation of the averaged measurements.
# System: E. coli TESEC Alr+ wild-type control
# Experiment: growth (OD600 after 10 h); higher = more growth (less inhibition)
# Conditions: compound 0.1 mM; raw OD600 reference: median of DMSO wells 0.49, cell-free background 0.052
# Description: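 TESEC Mtb Alr E. coli (ΔaraC ΔtolC ΔentC Δalr ΔdadX, arabinose-inducible Mtb Alr) or the Alr+ wild-type control strain, grown in defined M9-fructose medium without D-alanine in 96-well plates with Prestwick library compounds at 0.1 mM and 1% DMSO. Low Alr induction is 0.1 µM arabinose and high induction is 10 mM arabinose.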
row,SMILES,growth
1,CC(C)[N+](C)(CCC(C(N)=O)(c1ccccc1)c1ccccc1)C(C)C [Isopropamide iodide],0.516 ± 0.045
2,CCNCC(O)c1cccc(O)c1 (stereo not given) [Etilefrine hydrochloride],0.446 ± 0.011
3,C[C@]12CC[C@H](O)C[C@@H]1CC[C@@H]1[C@@H]2CC[C@]2(C)C(=O)CC[C@@H]12 [Epiandrosterone],0.252 ± 0.013
4,CN1[C@@H]2CC[C@H]1C[C@@H](OC(=O)[C@H](CO)c1ccccc1)C2 [Hyoscyamine (L)],0.468 ± 0.045
5,CCC(COC(=O)c1cc(OC)c(OC)c(OC)c1)(c1ccccc1)N(C)C (stereo not given) [Trimebutine],0.255 ± 0.018
6,CN[C@@H]1[C@@H](O)[C@@H](O[C@@H]2[C@@H](O)[C@H](O[C@H]3O[C@H](CN)CC[C@H]3N)[C@@H](N)C[C@H]2N)OC[C@]1(C)O.CN[C@@H]1[C@@H](O)[C@@H](O[C@@H]2[C@@H](O)[C@H](O[C@H]3O[C@H]([C@@H](C)N)CC[C@H]3N)[C@@H](N)C[C@H]2N)OC[C@]1(C)O.CN[C@@H]1[C@@H](O)[C@@H](O[C@@H]2[C@@H](O)[C@H](O[C@H]3O[C@H]([C@@H](C)NC)CC[C@H]3N)[C@@H](N)C[C@H]2N)OC[C@]1(C)O [Gentamicine sulfate],0.0643 ± 0.0096
7,CC(=O)O[C@H]1C[C@H](O[C@H]2[C@@H](O)C[C@H](O[C@H]3[C@@H](O)C[C@H](O[C@H]4CC[C@@]5(C)[C@H](CC[C@@H]6[C@@H]5C[C@@H](O)[C@]5(C)[C@@H](C7=CC(=O)OC7)CC[C@]65O)C4)O[C@@H]3C)O[C@@H]2C)O[C@H](C)[C@H]1O[C@@H]1O[C@H](CO)[C@@H](O)[C@H](O)[C@H]1O [Lanatoside C],0.528 ± 0.096
8,CC(=O)[C@H]1CC[C@H]2[C@@H]3CC[C@H]4C[C@H](O)CC[C@]4(C)[C@H]3C(=O)C[C@]12C [Alfaxalone],0.3925 ± 0.0021
9,NC(=O)CN1CCCC1=O [Piracetam],0.491 ± 0.12
10,C[C@]12CC[C@H]3[C@@H](CCC4=CC(=O)CC[C@@H]43)[C@@H]1CC[C@@H]2O [Nandrolone],0.423 ± 0.015
11,C=C1CC[C@@]2(O)[C@H]3Cc4ccc(O)c5c4[C@@]2(CCN3CC2CC2)[C@H]1O5 [Nalmefene hydrochloride],0.4625 ± 0.0046
12,C[C@]12CC[C@@H](O)C[C@H]1CC[C@@H]1[C@@H]2CC[C@]2(C)C(=O)CC[C@@H]12 [3-alpha-Hydroxy-5-beta-androstan-17-one],0.262 ± 0.011
13,CC(C)(C)NCC(O)c1cc(Cl)c(N)c(Cl)c1 (stereo not given) [Clenbuterol hydrochloride],0.605 ± 0.12
14,C=CC[C@]1(O)CC[C@H]2[C@@H]3CCC4=CC(=O)CCC4=C3C=C[C@@]21C [Altrenogest],0.293 ± 0.0069
15,CC[C@@H](C(N)=O)N1CCCC1=O [Levetiracetam],0.453 ± 0.03
16,O=P1(N(CCCl)CCCl)NCCCO1 (stereo not given) [Cyclophosphamide],0.57 ± 0.069
17,C[C@]12C/C(=C/O)C(=O)C[C@@H]1CC[C@@H]1[C@@H]2CC[C@@]2(C)[C@H]1CC[C@]2(C)O [Oxymetholone],0.462 ± 0.01
18,C#C[C@]1(O)CC[C@H]2[C@@H]3CCC4=CC(=O)CC[C@]4(C)[C@H]3CC[C@@]21C [Ethisterone],0.48 ± 0.055
19,C[C@]12CC[C@H](O)C[C@H]1CC[C@@H]1[C@@H]2CC[C@]2(C)[C@@H](C3=CC(=O)OC3)CC[C@]12O [Digitoxigenin],0.439 ± 0.016
20,NCCc1c[nH]c2ccc(O)cc12 [Serotonin hydrochloride],0.475 ± 0.0089

row,SMILES,growth
1,O=[N+]([O-])O[C@@H]1CO[C@H]2[C@@H]1OC[C@@H]2O [Isosorbide mononitrate],0.548 ± 0.053
2,C[C@]12CCC(=O)C=C1C=C[C@@H]1[C@@H]2CC[C@@]2(C)[C@H]1CC[C@@]2(O)CCC(=O)O [Canrenoic acid potassium salt],0.502 ± 0.031
3,O=c1[nH]oc2c1CCNC2 [THIP Hydrochloride],0.539 ± 0.087
4,CC(=O)O[C@H]1C[C@@H]2CC[C@@H]3[C@H](CC[C@@]4(C)[C@H]3C[C@H]([N+]3(C)CCCCC3)[C@@H]4OC(C)=O)[C@@]2(C)C[C@@H]1[N+]1(C)CCCCC1 [Pancuronium bromide],0.506 ± 0.021
5,C=CCN1CC[C@]23c4c5ccc(O)c4O[C@H]2C(=O)CC[C@@]3(O)[C@H]1C5 [Naloxone hydrochloride],0.479 ± 0.016
6,COc1cc2c(cc1OC)C(C)NCC2 (stereo not given),0.453 ± 0.034
7,Fc1ccc(C(OCCN2CCN(CCCc3ccccc3)CC2)c2ccc(F)cc2)cc1,0.04777 ± 0.00025
8,Cc1cc(C(C#N)c2ccc(Cl)cc2)c(Cl)cc1NC(=O)c1cc(I)cc(I)c1O (stereo not given) [Closantel],0.128 ± 0.012
9,CN(C)[C@@H]1C(=O)C(C(N)=O)=C(O)[C@@]2(O)C(=O)C3=C(O)c4c(O)cccc4[C@@](C)(O)[C@H]3[C@H](O)[C@@H]12 [Oxytetracycline dihydrate],0.0551 ± 0.00064
10,"CC[C@@]1(O)C(=O)OCc2c1cc1n(c2=O)Cc2cc3ccccc3nc2-1 [Camptothecine (S,+)]",0.477 ± 0.033
11,"CN1CCC2(C)c3cc(O)ccc3N(C)C12 (single isomer, unassigned; (-)) [(-)-Eseroline fumarate salt]",0.577 ± 0.095
12,CN1[C@@H]2CC[C@H]1C[C@@H](OC1c3ccccc3CCc3ccccc31)C2 [Deptropine citrate],0.04883 ± 0.00038
13,O=C(O)CCCc1ccc(N(CCCl)CCCl)cc1 [Chlorambucil],0.537 ± 0.095
14,CN(C)C(=O)Oc1cc(OC(=O)N(C)C)cc(C(O)CNC(C)(C)C)c1 (stereo not given) [Bambuterol hydrochloride],0.618 ± 0.051
15,NC(=O)OCCCc1ccccc1 [Phenprobamate],0.562 ± 0.087
16,COc1cc2c(c(OC)c1OC)-c1ccc(OC)c(=O)cc1[C@@H](NC(C)=O)CC2 [Colchicine],0.6712 ± 0.00062
17,CO[C@]12C[C@@H](COC(=O)c3cncc(Br)c3)CN(C)[C@@H]1Cc1cn(C)c3cccc2c13 [Nicergoline],0.481 ± 0.049
18,CN[C@@H]1C[C@@H](c2ccc(Cl)c(Cl)c2)c2ccccc21 [Indatraline hydrochloride],0.0509 ± 0.0003
19,CN(C)[C@@H]1C(=O)C(C(N)=O)=C(O)[C@@]2(O)C(=O)C3=C(O)c4c(O)ccc(Cl)c4[C@@](C)(O)[C@H]3C[C@@H]12 [Chlortetracycline hydrochloride],0.0491 ± 0.00036
20,C[C@]12Cc3c[nH]nc3C[C@@H]1CC[C@@H]1[C@@H]2CC[C@@]2(C)[C@H]1CC[C@]2(C)O [Stanozolol],0.47 ± 0.038
